Source: PubChem BioAssay (National Center for Advancing Translational Sciences (NCATS))
Rows were chosen to be rich in hits. Some 12% of all compounds tested hit in one or more screens of this group.
Sm TGR block: inhibitors of Schistosoma mansoni thioredoxin glutathione reductase; purified TGR, DTNB reduction, TNB absorbance 405 nm; 3% of 360,000 active; Potency, µM (doses to about 114 µM), without a hit: top-dose activity change, negative = inhibition, actives largely listed as inhibitors; Q962Y6; active = well fitted inhibition curve with a large enough effect; inconclusive = small, poorly fitted or top-dose-only effect; inactive = no such curve, though single readings can be large or run the other way; also: potency is read from the fitted curve at half-maximal effect; % is scaled to controls: 0 for no effect and ±100 for the full control effect; nearly all actives have a fitted effect of over 60% in size
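TGR 20 nM + NADPH 100 uM (dispensed conc.), cpd preinc 15 min RT; start with NADPH (500 uM addition) then DTNB (15 mM addition). Kinetic TNB absorbance, 405 nm filter. Four-parameter Hill fit across titration.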
Shiga inhibitor: blocks Shiga toxin action in Vero cells; Vero cells, Shiga toxin protein synthesis inhibition reporter; 9.2% of 290,000 active; inhibition, % at 38.7 µM; in the data active = inhibition mostly above about 28%, no sharp cut-off; inactive = mostly below about 43%; also: 0% is about no effect
Cycloheximide cs: counter-screen hit for Shiga toxin inhibitors, cycloheximide. cell reporter, cycloheximide protein synthesis inhibition counterscreen. max response, %. 12% of 300,000 active. AID 2314; in the data active = max response mostly above about 13%, no sharp cut-off; inactive = mostly below about 14%; also: read at 38.3 µM for the half of the compounds with a filed dose; 0% is about no effect
FMDV antiviral: foot and mouth disease virus antiviral activity; 1.2% of 410,000 active; FMDV antiviral cell-based qHTS; Potency, µM (top dose mostly 57.9 µM), for inactives: top-dose activity change, negative = inhibition, hits mostly inhibitors; calls by dose curve; tested in HEK293T cells; also: read-out not given here; potency is read from the fitted curve at half-maximal effect; % is scaled to controls: 0 for no effect and ±100 for the full control effect; nearly all actives have a fitted effect of over 45% in size
The depositor's hits bear a star; ? = inconclusive; . = no result shown; + = active, no number; ! = a repeat was not active; [ ] = dose if it differs, or a comment.

SMILES	Sm TGR block	Shiga inhibitor	Cycloheximide cs	FMDV antiviral
O=C(/C=C\Nc1ccc2c(c1)OCO2)c1cccs1	3%	66*	6.9*	10µM*
Nc1c(S(=O)(=O)c2ccccc2)c2nc3ccccc3nc2n1Cc1ccco1	18µM*	-32	-5	36%
COc1cc(C(CC(=O)Nc2cc(C)ccc2C)N2Cc3ccccc3C2=O)cc(OC)c1OC (stereo not given)	-3%	.	.	25%
COC(=O)N/N=C/c1ccccc1	-3%	30	17*	6%
Cc1ccc(CNC(=O)c2cccc(-n3cnc4cccnc43)c2)cc1	23%	.	.	2%
COc1cc(/C=C/C(=O)NC(C)(C)C)ccc1OCc1ccccc1	-2%	9	6	-16%
Cc1ccc(CNS(=O)(=O)c2cc(F)ccc2CN2C(=O)c3cccnc3C2=O)o1	25µM*	16	3	2%
O=C(N/N=C/c1ccc2c(c1)OCO2)c1cc(-c2ccc(F)cc2)nc2ccccc12	1%	92*	50*	22%
CSc1ccccc1OCc1cc(C(=O)N2CCC(c3ccncc3)CC2)no1	3%	11	19*	.
CCOC(=O)c1ccc(NC(=O)c2ccc(=O)n(Cc3cccc(C)c3)c2)cc1	1%	.	.	?
Cc1ccc(N(C(=O)Cn2nnc3ccccc32)C(C(=O)NCc2ccccc2)c2ccccn2)cc1 (stereo not given)	-14%	-3	-3	3%
CCn1c(SCC(=O)Nc2nc3ccc(C)cc3s2)nc2c(c1=O)SC(C)C2 (stereo not given)	19%	12	8	?
CCn1ccc(C(=O)Nc2ccccc2Cl)n1	0%	63*	41*	19%
Cn1c(NCc2ccccc2F)nc2ccccc21	1%	.	.	42%
CCOc1ccc(NC(=O)c2c(NCc3cc(OC)c(OC)cc3OC)sc3c2CCCC3)cc1	-27%	.	.	-2%
Cc1c(Cl)cccc1-n1nc(C)c2c(C)cc(=O)n(CC(=O)N3CCCc4ccccc43)c21	-7%	.	.	-6%
Cn1cc(Cl)c(C(=O)NC2CCCCCC2)n1	-12%	23*	14*	.
COc1cccc(CNC(=O)C2CCN(C(=O)c3cnn(-c4ccccc4)c3-n3cccc3)CC2)c1	9%	.	.	?
c1ccc(CSc2nnc(Cc3ccccn3)o2)cc1	0%	46	25*	97%
O=C(Nc1sc2c(c1C(=O)NCCO)CCCC2)c1ccco1	-5%	-3	-7	-9%
COc1ccc(-c2nc(-c3ccc(Br)o3)no2)cc1	0%	64*	29*	-16%
Cc1nc2cc(-c3cccc(F)c3)nn2c(C)c1CCC(=O)NCCc1ccccc1	22µM*	.	.	-27%
CC(=O)c1ccc(NC(=O)CSc2nccn2C)cc1	19%	66*	11*	51%
COc1ccc(CN2COc3ccc4c(-c5ccccc5)cc(=O)oc4c3C2)cc1	-1%	.	.	-23%
CCc1cc2ccc(C)cc2nc1SCC(=O)N1CCN(C(=O)c2ccco2)CC1	40µM*	4	2	0%
SMILES	Sm TGR block	Shiga inhibitor	Cycloheximide cs	FMDV antiviral
CCC(C)Sc1cccc(-c2nc3ccc(Cl)cn3c2NCc2ccccc2)c1 (stereo not given)	-7%	.	.	-8%
Cc1cc(-c2ccc(C)c(S(=O)(=O)NCCc3ccccc3)c2)on1	3%	.	.	63%
CC(=O)Nc1ccc(-c2csc(NCc3ccco3)n2)cc1	-22%	44*	48*	48%
CC1CCN(c2ccc(-c3cccc(NC(=O)c4ccco4)c3)nn2)CC1	-1%	.	.	-24%
Cc1nn(-c2ccccc2)c(C)c1/C=N/n1cnnc1	-9%	-13	-4	-6%
O=C1CC(Sc2nnc(-c3ccccc3)o2)C(=O)N1c1ccccc1 (stereo not given)	3.5µM*	49*	22*	?
Cc1cccc(CC(=O)Nc2ccc3nc(N4CCC(C)CC4)cc(C)c3c2)c1	4%	.	.	0%
c1ccc(CCNc2nc(-c3cccnc3)cs2)cc1	1%	40*	62*	.
COCCCNC(=O)CCn1c(=O)c2ccccc2n(CC(=O)Nc2cc(Cl)ccc2OC)c1=O	-2%	.	.	8%
O=C(N/N=C/CCc1ccccc1)c1ccccc1	14%	53*	37*	34%
O=S(=O)(Nc1nc2ccccc2nc1N1CCc2ccccc2C1)c1ccc(Br)cc1	-9%	33*	44*	3%
CC(C)c1ccc(/C=N/NC(=O)c2c(Cl)cnn2C)cc1	-21%	+	46*	0%
Cc1cc(C)c2c(CC(=O)N(Cc3ccc(Cl)cc3)Cc3ccco3)coc2c1	-12%	.	.	?
Cc1ccc(NC(=O)CSc2nccn2Cc2ccccc2)cc1C	13%	99	48*	22%
CCOc1ccc(NC(=O)CCn2c(=O)c3cccn3c3cccnc32)cc1	-5%	.	.	-1%
CCn1nnnc1SCC(=O)Nc1ccc(OC)cc1	5%	34*	13	12%
Cc1ccc(OCc2nc(C#N)c(NCc3ccco3)o2)cc1	?	25	8	12%
CC(=O)N/C(=C/c1ccccc1)c1ccccc1	8%	.	.	-6%
Cc1[nH]n(-c2ccccc2)c(=O)c1C(=O)c1ccc([N+](=O)[O-])cc1	3%	10	2	?
OC[C@H]1O[C@@H](c2nc(-c3ccc(Br)cc3)no2)C[C@@H]1O	.	.	.	27%
O=C(O)c1ccc(-n2c(O)c(/C=C3\C=Nc4ccccc43)c(=O)[nH]c2=O)cc1	?	2	-1	-7%
Cc1nnc(SCc2ccccc2)n(N)c1=O	-9%	-8	4	-13%
COc1cc(CNCc2ccccn2)ccc1OCc1ccc(Cl)c(Cl)c1	6%	64*	20*	-9%
Fc1ccc(NC(=S)Nc2cccc3ccccc23)cc1	-2%	70*	42*	0%
O=c1cc2nc(-c3ccccc3F)nc(SCc3ccc(Br)cc3)n2[nH]1	8%	.	.	-23%
O=S(=O)(Nc1ccc(O)c2ccccc12)c1cccs1	20µM*	4	-3	?
